MBD2 inh: blocks human MBD2 binding to methylated DNA | 0.31% of 370,000 active | inhibition, % at 4.4 µM | AID 686964 | Q9UBB5 | TR-FRET, MBD2 binding to methylated oligonucleotide; in the data active means inhibition above about 13%
PRMT1 inh: inhibitors of human PRMT1 | recombinant PRMT1, activity-based probe fluorescence polarization | inhibition, % at 2.79 µM | 1.3% of 370,000 active | AID 652257;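 active means inhibition above about 21% made by adding two undisclosed values, limit read from the data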
Target sequence (Q99873 whole entry, looked up): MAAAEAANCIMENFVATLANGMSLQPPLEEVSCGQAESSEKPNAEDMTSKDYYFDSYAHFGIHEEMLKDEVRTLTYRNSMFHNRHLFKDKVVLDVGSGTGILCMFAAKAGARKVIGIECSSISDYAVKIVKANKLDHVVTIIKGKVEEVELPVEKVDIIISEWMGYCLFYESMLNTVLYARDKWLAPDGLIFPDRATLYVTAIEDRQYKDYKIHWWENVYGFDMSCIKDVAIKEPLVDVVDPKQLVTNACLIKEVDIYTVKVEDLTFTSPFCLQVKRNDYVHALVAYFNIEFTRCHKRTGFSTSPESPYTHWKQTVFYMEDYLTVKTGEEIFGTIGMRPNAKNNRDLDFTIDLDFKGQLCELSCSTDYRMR
ABHD5-PLIN5 inh: inhibitors of human ABHD5-perilipin-5 interaction; Q00G26+Q8WTS1; Split G. princeps luciferase complementation, luminescence, 4 h; inhibition, % at 4 µM; 0.78% of 360,000 active;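 active means inhibition above the mean inhibition across every tested compound plus 3 SD, cut at about 22% in these data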;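 further: 0% = DMSO only wells and the 100% control is not disclosed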
UHRF1 binding: human UHRF1 methylated DNA binding inhibitors | UHRF1 binding to methylated oligo, TR-FRET | Q96T88 | inhibition, % at 4.4 µM | AID 687016 | 0.75% of 370,000 active; in the data active means inhibition above about 21%;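 further: UHRF1 SRA domain binding a hemimethylated CpG hairpin DNA probe; 0% = median of test compound wells and 100% = reference inhibitor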
LEDGF integ inh: blocks HIV-1 LEDGF/p75-dependent DNA integration; inhibition, % at 3.7 µM; 0.64% of 370,000 active; AID 743269; TR-FRET IN-LEDGF/p75 DNA integration, Eu/Cy5;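 active means inhibition above the screen-wide mean plus 3 SD, cut at about 13% in these data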;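 further: signal is the Cy5 over europium emission ratio at 671 and 618 nm; 0% = plate median of compound wells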
rCAG RNA binder: r(CAG) repeat RNA binding | 1.3% of 370,000 active | AID 651821 | inhibition, % at 3 µM | TO-PRO-1 dye displacement fluorescence;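 active means inhibition above the plate cutoff, the mean of all test compounds on that plate plus 3 SD, cut at about 35% in these data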;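 further: 0% = DMSO alone and 100% = 100 µM mitoxantrone as full dye displacement; higher means more dye released from RNA so lower well fluorescence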
The depositor's hits bear a star. This is a sample that favours compounds with a hit; in the whole collection about 4.1% have one here.

Results for Cc1cc(CSc2ccccc2)ccc1NC(=O)c1ccc(Br)cc1 ?
MBD2 inh: -3; PRMT1 inh: 2; ABHD5-PLIN5 inh: -3; UHRF1 binding: 33*; LEDGF integ inh: 0; rCAG RNA binder: 3

How did O=C(O)c1ccc(NC(=O)C(c2ccccc2)c2ccccc2)cc1 do in these assays?
MBD2 inh: -1; PRMT1 inh: 0; ABHD5-PLIN5 inh: -7; UHRF1 binding: -3; LEDGF integ inh: 4; rCAG RNA binder: 6

How did CNC(=O)c1ccccc1C1(O)c2ccccc2CCc2ccccc21 do in these assays?
MBD2 inh: -1; PRMT1 inh: 8; UHRF1 binding: 1; LEDGF integ inh: -3; rCAG RNA binder: 1

Results for CCC(C)N(C(=O)CSc1nnc(-c2cccnc2)n1C1CCCCC1)C(C)CC (configuration not stated) ?
MBD2 inh: 0; PRMT1 inh: 2; UHRF1 binding: -1; LEDGF integ inh: -2; rCAG RNA binder: -2

What do the screens show for `COC(=O)Cc1nnn2c1[C@@H](C)[C@@H](c1ccccc1Br)OC[C@H](C)C2`?
MBD2 inh: -10; PRMT1 inh: -2; UHRF1 binding: 0; LEDGF integ inh: 1; rCAG RNA binder: 2

How did CCC[C@@H](/C=C/C(=O)OC(C)(C)C)Sc1ccc(C(C)(C)C)cc1 do in these assays?
MBD2 inh: -3; PRMT1 inh: -4; UHRF1 binding: 3; LEDGF integ inh: 0; rCAG RNA binder: 1

What do the screens show for `CC(=O)N1CCc2cc(S(=O)(=O)NCCC(=O)NCc3ccccc3)ccc21`?
MBD2 inh: -5; PRMT1 inh: -1; UHRF1 binding: -2; LEDGF integ inh: 0; rCAG RNA binder: 7

Results for CS(=O)(=O)c1ncc(Cl)c(C(=O)Nc2ccc(N3CCOCC3)cc2)n1 ?
ABHD5-PLIN5 inh: 60*

Results for Cc1nc2cc(C(=O)N3c4ccccc4CC3C)ccc2s1 (configuration not stated) ?
MBD2 inh: 6; PRMT1 inh: 1; ABHD5-PLIN5 inh: 1; UHRF1 binding: 22*; LEDGF integ inh: -1; rCAG RNA binder: -4

Results for Cn1c(=O)c([N+](=O)[O-])c(Cl)c2ccccc21 ?
MBD2 inh: -1; PRMT1 inh: 18; ABHD5-PLIN5 inh: 34*; UHRF1 binding: -2; LEDGF integ inh: 0; rCAG RNA binder: 1

How did CCN(CC)C(=O)c1sc2nc(N3CCOCC3)c3c(c2c1N)CCCC3 do in these assays?
MBD2 inh: -4; PRMT1 inh: 24*; ABHD5-PLIN5 inh: -2; UHRF1 binding: -4; LEDGF integ inh: -3; rCAG RNA binder: -5

What do the screens show for `CC(C)CCN(C)C1CCN(C(=O)Nc2ccc3c(c2)OCO3)CC1`?
MBD2 inh: 0; PRMT1 inh: 7; UHRF1 binding: 1; LEDGF integ inh: -1; rCAG RNA binder: 0

Results for COc1ccccc1C1=NNC(=Nc2cccc(S(=O)(=O)N(C)C)c2)SC1 ?
MBD2 inh: -5; PRMT1 inh: 22*; ABHD5-PLIN5 inh: -22; UHRF1 binding: -1; LEDGF integ inh: 4; rCAG RNA binder: 17

How did COC(=O)c1cc(C)sc1NC(=O)CSc1ncccn1 do in these assays?
MBD2 inh: 3; PRMT1 inh: 22*; ABHD5-PLIN5 inh: 0; UHRF1 binding: 3; LEDGF integ inh: -2; rCAG RNA binder: 3

Results for O=C(CCl)Oc1ccc2occ(C(=O)c3cccs3)c2c1 ?
MBD2 inh: 13; PRMT1 inh: -1; ABHD5-PLIN5 inh: -1; UHRF1 binding: 29*; LEDGF integ inh: 12; rCAG RNA binder: 0

Results for O=[N+]([O-])c1ccc(O)c(C=NNc2ccc(S(=O)(=O)O)cc2)c1 ?
MBD2 inh: 1; PRMT1 inh: 5; ABHD5-PLIN5 inh: -6; UHRF1 binding: 24*; LEDGF integ inh: -1; rCAG RNA binder: 5

How did COc1ccc(Cn2cc(CN3[C@H](C)COc4cc(Br)ccc4S3(=O)=O)nn2)cc1 do in these assays?
MBD2 inh: -3; PRMT1 inh: -4; UHRF1 binding: 2; LEDGF integ inh: -4; rCAG RNA binder: 4

What do the screens show for `Cc1ccc(C2CC(=O)C=C(NCC(C)C)C2)cc1` (configuration not stated)?
MBD2 inh: -2; PRMT1 inh: -2; ABHD5-PLIN5 inh: -3; UHRF1 binding: 0; LEDGF integ inh: -2; rCAG RNA binder: -5

How did Cc1cc(C)nc(OC(C(=O)O)C(OCC(C)C)(c2ccccc2)c2ccccc2)n1 (configuration not stated) do in these assays?
MBD2 inh: 0; PRMT1 inh: 1; ABHD5-PLIN5 inh: -2; UHRF1 binding: 0; LEDGF integ inh: -9; rCAG RNA binder: 17

Results for Cc1cccc(NC(=O)COc2ccc3oc4c(c3c2)CCCC4)n1 ?
MBD2 inh: 1; PRMT1 inh: 1; ABHD5-PLIN5 inh: 1; UHRF1 binding: 73*; LEDGF integ inh: 1; rCAG RNA binder: -4

How did Cc1ccc(S(=O)(=O)c2ccc(C)cc2)cc1 do in these assays?
MBD2 inh: -1; PRMT1 inh: 1; ABHD5-PLIN5 inh: 1; UHRF1 binding: 0; LEDGF integ inh: -1; rCAG RNA binder: -4

How did C#CCN1CC(N(C)CCOC(=O)c2ccc(F)cc2)CS1(=O)=O (configuration not stated) do in these assays?
MBD2 inh: -1; PRMT1 inh: -4; UHRF1 binding: 0; LEDGF integ inh: 2; rCAG RNA binder: 2

What do the screens show for `CC(C)CN1C(=O)[C@@]2(CC(=O)N(C)C2c2ccccc2)c2cc(-n3cc(C(C)(C)O)nn3)ccc21` (some centres not stated)?
MBD2 inh: -2; PRMT1 inh: 0; UHRF1 binding: 3; LEDGF integ inh: 0; rCAG RNA binder: -2

What do the screens show for `O=C(NCC1CCCO1)C1CCN(C2CCN(CCCC3CCCC3)CC2)CC1` (configuration not stated)?
MBD2 inh: 8; PRMT1 inh: 0; ABHD5-PLIN5 inh: 18; UHRF1 binding: 23*; LEDGF integ inh: -5; rCAG RNA binder: -7

How did COC(=O)c1c(C(=O)OC)c(-c2ccc(Cl)c(Cl)c2)n2c1CCC2 do in these assays?
ABHD5-PLIN5 inh: -1

How did CCOC(=O)CN1C(=O)N2C[C@H]3CON(C)[C@H]3C[C@H]2c2ccccc21 do in these assays?
MBD2 inh: -4; PRMT1 inh: -4; ABHD5-PLIN5 inh: -5; UHRF1 binding: 47*; LEDGF integ inh: 6; rCAG RNA binder: 3
